aSyn 5UTR inh: MLPCN primary screen, SNCA 5' untranslated region | alpha-synuclein 5'UTR reporter, inhibitor activity | inhibition, % (tested at 7.5 µM) | AID 1813 | hit rate 0.82% among 300,000; in the data active = inhibition above about 60%; inconclusive = no clear call, values can overlap the other calls;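 note: H4 neuroglioblastoma cells stably carrying SNCA 5'UTR luciferase fusion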
KLF5 inh: suppresses KLF5 promoter-driven expression; DLD-1 KLF5 promoter-luciferase reporter, luminescence; inhibition, % at 5 µM; hit rate 0.23% among 290,000; AID 1700;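 active = inhibition above a per-plate limit of that plate's mean compound inhibition plus 3 SD, cut at about 60% in these data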;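 note: higher means less KLF5 promoter-driven luciferase light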
IEC-6 tox: kills IEC-6 intestinal cells in KLF5 counter-screen; IEC-6 cytotoxicity, luminescence viability; inhibition, % at 5 µM; hit rate 0.78% among 290,000
SKKanGAS inh: blocks kanamycin growth of S. pyogenes SKKanGAS strain | BacTiter-Glo, 6 h | inhibition, % at 7.5 µM | hit rate 1.3% among 300,000 | AID 1662;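 active = mean replicate score, as percent of positive control median, at least 50; inconclusive = mean below 50 but one replicate at or above 50; inactive = mean and every replicate below 50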;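 note: strain carries kanamycin resistance gene driven by streptokinase promoter and grows in 40 µg/ml kanamycin; loss of luminescence reflects streptokinase promoter inhibition or plain growth inhibition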
CSC inhib: cancer stem cell inhibition; cancer stem cell-like cells viability, luminescence; inhibition, % at 7.5 µM; hit rate 1.1% among 300,000; AID 2717; in the data active = inhibition above about 75%; inconclusive = no clear call, values can overlap the other calls; tested in HMLE shEcad cells
IEC-6 cytotox cf: confirmation of cytotoxic compounds in rat IEC-6 intestinal epithelial cells. AID 1907. IEC-6 rat intestinal epithelial viability, luminescence. shares compounds with IEC-6 tox. hit rate 63% among 1,900. inhibition, % at 5 µM
A number is an active result; . = inactive; ? = inconclusive; / = not tested or not shown. Sampled rows, rich in hits. Any-hit rate of the full collection: about 3%. Cut-off read from the data, not from the text of the source, unless noted: active = inhibition above about 22%; inactive = the rest.

SMILES	aSyn 5UTR inh	KLF5 inh	IEC-6 tox	SKKanGAS inh	CSC inhib	IEC-6 cytotox cf
O=C(CN1CCN(c2ccccn2)CC1)N1c2ccccc2Sc2ccc(C(F)(F)F)cc21	.	.	.	.	.	/
CC1=Nc2ccccc2/C1=C/c1sc(=N)n(-c2nccs2)c1O	63	.	27	98	111	41
COc1ccccc1Nc1c2ccccc2nc2ccccc12	.	.	28	.	.	.
CN(Cc1ccccc1)C1=CC(=[N+]2CCCCC2)CC(C)(C)C1	.	.	34	.	.	.
COc1cc(OC)cc(C(=O)N/N=C/c2ccc(OC)c(COc3ccc(F)cc3)c2)c1	.	.	65	.	.	40
CCOc1ccccc1NC(=O)Cn1nnc(C(=O)NCc2ccc3c(c2)OCO3)c1N	.	.	50.6	.	.	27.6
COc1ccccc1-c1cc(C(=O)NC2CCN(C)CC2)c2ccc(Cl)c(C)c2n1	101	.	30	.	108	.
Cc1ccc(N2CC(C(=O)N3CCC(C(=O)Nc4ccc(Br)cc4)CC3)CC2=O)cc1 (stereo not given)	.	.	.	.	.	/
c1ccc(CN2CCN(c3nc(-c4ccccc4)nc4ccccc34)CC2)cc1	.	.	.	.	.	/
COc1ccc(S(=O)(=O)N2CCOC23CCN(S(=O)(=O)c2cc(C)ccc2OC)CC3)cc1	.	/	/	.	.	/
COc1ccc(CCNC(=O)CCS(=O)(=O)c2ccc3nc(C)sc3c2)cc1OC	.	.	.	.	/	/
Nc1ccn(CC(=O)NCCNc2ccc([N+](=O)[O-])cn2)c(=O)n1	/	/	/	/	.	/
CCCCNC(=O)Nc1nnc(-c2ccc(OCC)cc2)o1	/	.	.	/	.	/
Cc1nnc(NC(=O)c2nc(S(=O)(=O)Cc3ccccc3)ncc2Cl)s1	.	.	34	.	/	.
O=S(=O)(Cc1ccccc1)NCCc1cccc(Cl)c1	.	.	.	.	/	/
CC1(C)Cc2c(sc3ncnc(NNC(=S)NCc4ccccc4)c23)CO1	87	.	76	.	.	.
O=S(=O)(Nc1cccc2cccnc12)c1ccc(S(=O)(=O)N2CCCC2)cc1	.	.	31.5	.	.	35.5
COc1ccc(CCNC(=O)CCc2cn(C)c3ccccc23)c(OC)c1OC	.	.	.	.	.	/
Cc1ccc(S(=O)(=O)N2CCC(C(=O)NNC(=O)c3ccccc3O)CC2)cc1C	.	/	/	.	.	/
COc1ccccc1CN1[C@@H](CC(=O)O)c2cc(F)ccc2S1(=O)=O	.	/	/	.	.	/
COc1cccc(CN(C)Cc2cc(=O)oc3c(C)c(C)ccc23)c1	.	.	61	.	.	39
OC[C@@H](O)C1OC2NC(=S)OC2C1O (stereo not given in full)	.	.	.	.	.	/
O=C(O)CCCn1c(O)c(C=C2N=c3ccccc3=N2)sc1=S	.	.	.	.	.	/
Cc1cccnc1Nc1nc(-c2ccccn2)cs1	.	.	84	106	101	88
O=C(Nc1ccc(Br)cn1)c1ccc(Br)s1	.	.	28	.	.	.
SMILES	aSyn 5UTR inh	KLF5 inh	IEC-6 tox	SKKanGAS inh	CSC inhib	IEC-6 cytotox cf
Cc1csc(N/N=C/c2ccc([N+](=O)[O-])cc2)n1	.	.	.	.	.	/
COc1ccc(C)cc1Nc1n[n+](-c2ccccc2)c(-c2ccc(N(C)C)cc2)s1	.	.	.	.	.	/
CCOc1ccc(/C=C/c2nc(C#N)c(NCCCOC)o2)cc1	.	.	74	.	.	61
CC1CCN(C2=NC(=O)/C(=C/c3ccccc3F)S2)CC1	.	.	.	.	.	/
NNC(=O)c1ccc(COCC(F)(F)F)cc1	.	.	.	.	.	/
CCCCOC(=O)c1ccc(NC(=O)C(=O)NCc2ccco2)cc1	.	.	.	.	.	/
COc1ccc2c(c1)CCc1c(C(=O)N(C)c3ccccc3)noc1-2	.	.	.	.	.	/
O=C(N/N=C/c1ccc(O)cc1)Nc1cccc2nsnc12	.	.	81	.	.	91
O=C1CCCN1CCC(=O)N1CCCC(Nc2ccc(F)c(F)c2)C1 (stereo not given)	.	.	.	.	.	/
COc1ccc(C(=O)NCc2nnc(SCC(=O)Nc3nc4ccccc4s3)o2)cc1	.	.	64	.	.	.
CC(=O)Oc1ccc(C(=O)Nc2cc(NC(=O)c3ccc(OC(C)=O)cc3)cc(C(=O)NC(C)(C)C)c2)cc1	.	.	.	.	.	/
CC(C)NC(=S)N/N=C/c1cc(Br)ccc1O	.	.	94	62	.	.
O=S(=O)(c1ccc(NC(=S)N/N=C/c2ccc(O)c(O)c2)cc1)N1CCOCC1	.	.	.	.	.	/
c1ccc2c(NCCc3c[nH]c4ccccc34)c3ccccc3nc2c1	.	.	22	.	87	.
O=C(c1ccco1)c1coc2c1cc(O)c1ccccc12	.	.	25	.	.	.
Cc1[nH]n(-c2ccc(Br)cc2)c(=O)c1/C=N/NC(=O)c1ccccc1	.	.	65.4	90.5	80.1	59.8
CS(=O)(=O)c1nc(-c2ccco2)cc(C(F)(F)F)n1	.	.	25	.	112	36
COc1cccc(CNC(=O)c2nnn(CC(=O)Nc3ccc(Br)cc3)c2N)c1	86.0	.	34.4	.	.	.
Cc1cc(Sc2ccc([N+](=O)[O-])cn2)ccc1Br	.	/	/	.	.	/
Cc1ccc(NC(=O)C2CCN(S(=O)(=O)c3ccc4c(c3)NC(=O)C(C)S4)CC2)cc1Cl (stereo not given)	.	.	22	.	.	.
Cc1cc(C(=O)N/N=C2\CC(=O)c3ccccc32)c(C)n1-c1ccccc1	.	.	.	.	.	/
O=C(Nc1nc(-c2ccccn2)cs1)c1ccc(S(=O)(=O)N2CCCCC2)cc1	.	.	50	84	99	54
CC1=C(/C=C/C(C)=C/C=C/C(C)=C\C(=O)O)C(C)(C)CCC1	.	/	/	.	.	/
COc1ccc(S(=O)(=O)N2N=C(C)Oc3ccccc3C2=O)cc1	.	.	67.5	.	.	45.4
Cc1cccc(OCCN2C(=O)C(=O)c3cc(C)ccc32)c1	.	.	79	.	.	56
SMILES	aSyn 5UTR inh	KLF5 inh	IEC-6 tox	SKKanGAS inh	CSC inhib	IEC-6 cytotox cf
O=C1c2ccccc2NC(c2ccc(-c3ccc(F)cc3)o2)N1O (stereo not given)	/	/	/	/	.	/
C=CCn1c(SCC(=O)c2cccs2)nnc1-c1cccc(OC)c1	.	.	.	.	/	/
COc1ccc(C)cc1S(=O)(=O)n1cnc(C)c1	.	.	.	.	.	/
C/C(=N\NC(=O)Cc1ccc(Cl)cc1)c1ccccc1O	.	.	28	.	.	29
CCS(=O)(=O)Nc1cccc(C2=NN(C(=O)c3ccco3)C(c3ccco3)C2)c1 (stereo not given)	.	.	47	.	.	22
COc1cc2ncnc(NCc3cccs3)c2cc1OC	.	.	33	.	.	32
COc1ccc(-c2[nH]ncc2Oc2ccccc2OC)c(O)c1	.	.	.	.	/	/
Cc1ccc(S(=O)(=O)Nc2cccc3cccnc23)c([N+](=O)[O-])c1	70.9	.	66.1	?	.	47.3
CC(=O)Nc1ccc(S(=O)(=O)N2CCCc3ccccc32)cc1	.	.	40	.	.	42
CCN1CCc2c(sc(NC(=O)c3cc4ccccc4cc3OC)c2C(N)=O)C1	.	.	27	.	.	.

Bioassay records deposited in PubChem by several laboratories.
